About 83,000 compounds went through this panel and 20% of them were active in at least one assay; those are over-represented in the sample as a whole.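 Growth was measured after 48 h exposure to one concentration of compound in 96-well plates. Values under 10 count as active.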 Activity calls are given as the source filed them.
System: SR leukemia
Test: NCI-60 one-dose screen, 48 h (100 = growth as untreated, 0 = no growth, -100 = all killed)
Conditions: 10 µM unless noted

| Structure (SMILES) | growth |
| --- | --- |
| c1c[nH]c(CNC2CCCCC2)c1 | 144% (inactive) |
| COc1ccc2c(c1)CCCN2c1c2ccccc2nc2ccccc12 | 12.5% (inactive) |
| CC/C=C/C/C=C/C/C=C/C/C=C/C/C=C/C/C=C/CCC(=O)Nc1ccn([C@@H]2O[C@H](CO)[C@@H](O)C2(F)F)c(=O)n1 | 18.5% (inactive) |
| Cc1ccc2nc(NC(=O)CSc3nc(-c4ccccc4)c(C#N)c(=O)n3Cc3ccccc3)sc2c1 | 44.5% (inactive) |
| NNC(=O)c1nc(N)n(-c2ccc(S(N)(=O)=O)cc2)n1 | 88.5% (inactive) |
| O=C(CC(SCc1ccccc1)c1ccccc1)c1ccccc1 (configuration not stated) | 41% (inactive) |
| COC1=C(OC)C(=O)C(OC)=C(OC)C1=O | 94.4% (inactive) |
| COC(=O)CCC1=C(C)C2=NC1=CC1=NC(=CC3=NC(=Cc4[nH]c(/c(=C(/C)O)c4C)=C2)C(C(C)=O)=C3C)C(C)=C1CCC(=O)OC | 111% (inactive) |
| CC1=CN2C(=O)C3C4=C(CCCC4)SC3N=C2CN1c1c(C)cccc1C (configuration not stated) | 41.8% (inactive) |
| O=C(Nc1cccc(Oc2nnc(Cl)c3ccccc23)c1)Nc1ccc(Cl)c(C(F)(F)F)c1 | -23.8% (active) |
| CN1CCN(CCCOc2ccc3nc(Nc4ccc(F)c(F)c4)ccc3c2)CC1 | -6.22% (active) |
| COc1ccccc1NC(=O)N/C(N)=N/c1nc2ccccc2s1 | 9.32% (active) |
| Cc1ccc(Nc2nc(N)nc(CSCC(=O)NN)n2)cc1 | 87% (inactive) |
| CC1CC(C(C)(C)C)C(=O)C(C(C)(C)C)C1 (configuration not stated) | 101% (inactive) |
| O=C(O)c1ccc2c(c1Cl)C(=O)c1ccccc1C2=O | 70.7% (inactive) |
| N=c1sc(Cc2ccc(Cl)cc2)cn1CC(=O)c1ccc(F)cc1 | 87.4% (inactive) |
| CCCCn1c(=O)c2c(nc3n2CCCN3CCc2ccc(OCC(=O)NCCN(CC)CC)cc2)n(CCCC)c1=O | -22% (active) |
| COc1ccc(NC(=O)c2nc(-c3cc(OC)c(OC)c(OC)c3)n(-c3cccc4ccccc34)n2)cc1OC | 33.1% (inactive) |
| O=C1CCc2c(sc3[nH]c(=S)n(-c4ccc(OC(F)(F)F)cc4)c(=O)c23)C1 | 35.8% (inactive) |

| Structure (SMILES) | growth |
| --- | --- |
| C[C@@]1(CCC#N)[C@H]2CC[C@@H]3[C@H]4[C@H](C(=O)/C=C/c5cccnc5)CC[C@]4(C#N)CC[C@@]3(C)[C@]2(C)CC[C@H]1C(=O)/C=C/c1cccnc1 | 12.9% (inactive) |
| Cc1c(C)c2c(c(C)c1OCC(=O)O)CC[C@@](C)(CCC[C@@H](C)CCC[C@@H](C)CCCC(C)C)O2 | 0.521% [50 µM] (active) |
| O=C(NCCCNc1cc(-c2cn(-c3ccccc3)nc2-c2cccc(O)c2)ccn1)c1ccc(F)cc1 | -26.4% (active) |
| Cn1c(-c2c(N)n(Cc3ccc(C(F)(F)F)cc3)c3nc(C#N)c(C#N)nc23)nc2ccccc21 | -35.5% (active) |
| Nc1nc(N)c2c(n1)NC(c1ccccc1)C1CCc3ccccc3C1=N2 (configuration not stated) | 19.3% (inactive) |
| COc1ccc2[nH]c(O)c(/C=c3/cc4c(c(-c5cc(OC)c(OC)c(OC)c5)n3)=Nc3ccccc3-4)c2c1 | 10.4% (inactive) |
| CCOC(=O)c1c2ncccc2n2c(=O)n(-c3ccccc3C)nnc12 | 60.4% (inactive) |
| COc1cccc(C(=O)NCCCNc2cc(-c3cn(-c4ccccc4)nc3-c3cccc(OC)c3)ccn2)c1 | 8.19% (active) |
| N[C@@H](CCCCNCC(=O)O)C(=O)O | 99.3% (inactive) |
| CC(CCc1ccc(Cl)c(Cl)c1)NCc1ccc(C(C)(C)C)cc1 (configuration not stated) | -10.5% (active) |
| O=Cc1ccc(O)c2ncccc12 | -41.3% (active) |
| CCCCOc1nc2ccccc2cc1C1CNC(=O)c2ccccc2N1 (configuration not stated) | 19.8% (inactive) |
| COc1ccc2occ(C3=C(c4c[nH]c5ccccc45)C(=O)N(O)C3=O)c2c1 | 57.2% (inactive) |
| N#CC1=C(NC=O)Oc2c(ccc3ccccc23)C1c1ccccc1 (configuration not stated) | 22.9% (inactive) |
| Fc1c[c-]c(-c2ccccn2)c(F)c1.[CH3-].[Pt+2].c1ccc(P(C[PH+](c2ccccc2)c2ccccc2)c2ccccc2)cc1 | 1.65% (active) |
| N=C1C(c2nc(-c3ccc(Br)cc3)cs2)=C(O)CN1CC1CCCO1 (configuration not stated) | 38.9% (inactive) |
| NS(=O)(=O)c1cnccc1Sc1ccncc1S(N)(=O)=O | 92.2% (inactive) |
| N#Cc1c(-c2ccccn2)[nH]c(=S)[nH]c1=O | 95.4% (inactive) |

From PubChem BioAssay (NCI)
